Assay outcomes deposited in PubChem BioAssay by National Center for Advancing Translational Sciences (NCATS).
TDP1 cell CPT: DT40-hTDP1 cell growth loss with CPT; chicken DT40 Tdp1-/-;hTDP1 cells + 20 nM CPT, ATP luminescence, 48 h; AID 686979; Potency, µM (top dose mostly 46.2 µM), for inactives: top-dose activity change, negative = growth inhibition, actives largely listed as inhibitors; hit rate 12% among 420,000; also: potency is read from the fitted curve at half-maximal effect; nearly all actives have a fitted effect of over 55% in size
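Chicken DT40 Tdp1-/- cells stably complemented with human TDP1 were seeded at 400 cells/well in medium containing 20 nM camptothecin, exposed to pin-transferred compounds, and grown at 37 °C for at least 48 hr. Viability was read as ATP luminescence.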
HT1080 IDH1KD tx: kills HT-1080 cells with IDH1 knockdown | HT-1080 IDH1 knockdown viability, ATP luminescence, 48 h | Potency, µM (titrated, usually from 46.1 µM), for the others: at the highest dose activity, negative = toxicity, usual class: cytotoxic | hit rate 2% among 360,000 | AID 686971;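 also: potency is read from the fitted curve at half-maximal effect; 0% = DMSO wells and -100% = cell-free medium wells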
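IDH1KD HT-1080 cells, 750/well, RPMI + 5% FBS; compound pinned after 2 h settling; 48 h, 37 °C; CellTiter-Glo luminescence; % activity normalised to DMSO and no-cell wells; curves fitted, classed by r2 and efficacy.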
IL1B secr inh: blocks inflammasome-driven IL-1 beta release | THP-1 LPS/ATP IL-1B secretion, AlphaLISA, 16 h; active compounds read low | activity change, % at 57.5 µM | hit rate 4.7% among 360,000 | AID 743279; in the data active = activity change below about -50%; inconclusive = mostly about -30% to -49%
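THP-1 cells pretreated 1 hr with compounds (up to 57.5 uM final), then stimulated with LPS (250 ng/mL final) plus ATP (1.25 mM final); secreted IL-1B measured by AlphaLISA after 16 hr, decreased signal indicating inhibition.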
TDP1 cell noCPT: qHTS for Inhibitors of human tyrosyl-DNA phosphodiesterase 1 (TDP1): qHTS in cells in absence of CPT; DT40 Tdp1-/- hTDP1 cells, no CPT, ATP luminescence, 48 h; Potency, µM (top dose mostly 46.2 µM), for the others: at the top dose activity change, negative = growth inhibition, hits mostly inhibitors; hit rate 15% among 420,000; AID 686978, 2013; also: potency is read from the fitted curve at half-maximal effect; nearly all actives have a fitted effect of over 55% in size
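Chicken DT40 Tdp1-/- cells stably complemented with human TDP1 were seeded at 400 cells/well with DMSO in place of 20 nM camptothecin. After compound pinning, cells grew at least 48 hr at 37 °C; viability read by CellTiter-Glo luminescence.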
HT1080-NT tox: kills 2HG-producing HT-1080-NT fibrosarcoma cells; HT-1080-NT fibrosarcoma viability, CellTiter-Glo ATP luminescence, 48 h; Potency, µM (top dose mostly 46.1 µM), for the others: top-dose activity, negative = less viability, actives largely listed as cytotoxic; hit rate 1.6% among 360,000; AID 686970;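 also: NT is the 2HG producing partner of a matched IDH1 knockdown line; potency is read from the fitted curve at half-maximal effect; 0% = DMSO-treated cells and -100% = media-only wells without cells; nearly all actives have a fitted effect of over 55% in size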
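Luminescent CellTiter-Glo readout after 48 hours of compound exposure at 37 degrees C defined viability of HT-1080-NT cells. Activity was normalized to DMSO wells and cell-free media wells; concentration-response curves were fitted and assigned curve classes.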
* hit, by the source's call; [ ] = remark or other dose. Most compounds without a hit are left out; they make up all but 19% or so of the library. Unless noted, calls follow the shape of the dose curve; as a rule, active = well fitted curve in the direction sought with a large enough effect; inconclusive = small, poorly fitted or top-dose-only effect, or another doubt; inactive = no such curve, though single readings can be large; an effect the other way counts as inactive or inconclusive. Unless noted, % is scaled to controls: 0 for no effect and ±100 for the full control effect.

Results for COc1ccc(NC(=O)CN(C)C(=O)/C=C/c2ccc(OCc3ccccc3)cc2)cc1 ?
TDP1 cell CPT: -28%; HT1080 IDH1KD tx: inconclusive; IL1B secr inh: -3; TDP1 cell noCPT: inconclusive; HT1080-NT tox: -22%

Results for O=C(CCc1ccccc1)NCc1nc2cccnc2n1Cc1ccc(F)cc1 ?
TDP1 cell CPT: -24%; TDP1 cell noCPT: inconclusive

Results for Cc1ccc(C(=O)N2CCN(Cc3ccc4c(c3)OCO4)CC2)o1 ?
TDP1 cell CPT: -5%; HT1080 IDH1KD tx: -1%; IL1B secr inh: -16; TDP1 cell noCPT: -8%; HT1080-NT tox: 9%

Results for Cn1nc(C(F)(F)F)c(/C=N/OC(=O)c2ccccc2)c1Cl ?
TDP1 cell CPT: -12%; HT1080 IDH1KD tx: -1%; IL1B secr inh: 3; TDP1 cell noCPT: -7%; HT1080-NT tox: 2%

Results for COC(=O)[C@]1(C)N[C@H](CN(C)C(=O)c2ccccc2)[C@@H]2C(=O)N(C)C(=O)[C@@H]21 ?
TDP1 cell CPT: -13%; HT1080 IDH1KD tx: 10%; IL1B secr inh: 48; TDP1 cell noCPT: -12%; HT1080-NT tox: 17%

Results for O=C(N/N=C/c1ccc(O)c([N+](=O)[O-])c1)C(O)(c1ccccc1)c1ccccc1 ?
TDP1 cell CPT: inconclusive; HT1080 IDH1KD tx: inconclusive; IL1B secr inh: 19; TDP1 cell noCPT: 2.9µM*; HT1080-NT tox: -17%

Results for COc1ccc(-c2nc3n(n2)C(c2ccccc2)C(C(=O)Nc2cccnc2)=C(C)N3)cc1 (configuration not stated) ?
TDP1 cell CPT: -27%; TDP1 cell noCPT: -23%

Results for CC1OC(C2CCCCC2)Cc2[nH]c(=S)[nH]c(=O)c21 (configuration not stated) ?
TDP1 cell CPT: inconclusive; HT1080 IDH1KD tx: 0%; IL1B secr inh: 70; TDP1 cell noCPT: inconclusive; HT1080-NT tox: -2%

What do the screens show for `O=c1[nH]nc(-c2ccc(OCc3ccc(Cl)cc3Cl)cc2)o1`?
TDP1 cell CPT: -4%; HT1080 IDH1KD tx: 19%; IL1B secr inh: -17; TDP1 cell noCPT: 21%; HT1080-NT tox: 14%

How did CCOC(=O)C1(Cc2cccc(OC)c2)CCN(Cc2cccc(OCC)c2O)CC1 do in these assays?
TDP1 cell CPT: 23µM*; HT1080 IDH1KD tx: -13%; IL1B secr inh: -90*; TDP1 cell noCPT: 16µM*; HT1080-NT tox: inconclusive

Results for CC(=O)c1sc(N/N=C2\CC3CCC2(C)C3(C)C)nc1C (configuration not stated) ?
TDP1 cell CPT: -29%; HT1080 IDH1KD tx: inconclusive; IL1B secr inh: 9; TDP1 cell noCPT: inconclusive; HT1080-NT tox: 23µM*

How did CCC(C)(C(=O)NC1CCCCC1)N(CC1CCCO1)C(=O)Cc1cccs1 (configuration not stated) do in these assays?
TDP1 cell CPT: 11%; HT1080 IDH1KD tx: 20%; IL1B secr inh: -6; TDP1 cell noCPT: -1%; HT1080-NT tox: 9%

What do the screens show for `Cc1ccc(C(c2nnnn2CCc2ccccc2)N2CCSCC2)cc1` (configuration not stated)?
TDP1 cell CPT: 16µM*; HT1080 IDH1KD tx: 0%; IL1B secr inh: -18; TDP1 cell noCPT: inconclusive; HT1080-NT tox: -1%

How did O=C(CSc1nc2ncccc2o1)Nc1ccc(Cl)cc1F do in these assays?
TDP1 cell CPT: -6%; TDP1 cell noCPT: inconclusive

Results for Cc1cc(C(=O)CSc2nc(N)cc(N)n2)c(C)n1-c1cccc(F)c1 ?
TDP1 cell CPT: inconclusive; HT1080 IDH1KD tx: -8%; IL1B secr inh: inconclusive; TDP1 cell noCPT: inconclusive; HT1080-NT tox: -6%

Results for C=CCn1c(COc2cc(C)ccc2C(C)C)nnc1SCC(=O)c1c(N)n(C)c(=O)n(C)c1=O ?
TDP1 cell CPT: inconclusive; HT1080 IDH1KD tx: 15%; IL1B secr inh: 0; TDP1 cell noCPT: 23µM*; HT1080-NT tox: 22%

What do the screens show for `COc1ccc(CC(=O)Nc2cccc(C(=O)O)c2C)cc1`?
TDP1 cell CPT: -8%; HT1080 IDH1KD tx: 0%; IL1B secr inh: 13; TDP1 cell noCPT: -3%; HT1080-NT tox: -2%

How did CC1(Cc2ccc(Cl)cc2)C(=O)Nc2c(Cl)ccc(Cl)c21 (configuration not stated) do in these assays?
TDP1 cell CPT: 26µM*; HT1080 IDH1KD tx: inconclusive; IL1B secr inh: 43; TDP1 cell noCPT: inconclusive; HT1080-NT tox: inconclusive

What do the screens show for `O=C(O)c1cccc(S(=O)(=O)N(Cc2ccccc2)c2ccc(Cl)cc2)c1`?
TDP1 cell CPT: 12%; HT1080 IDH1KD tx: -9%; IL1B secr inh: 25; TDP1 cell noCPT: 1%; HT1080-NT tox: -14%

How did CC(C)N(C(=O)c1nn(C)c2c1CSc1ccccc1-2)C1CCCCC1 do in these assays?
TDP1 cell CPT: 21µM*; HT1080 IDH1KD tx: -22%; IL1B secr inh: -18; TDP1 cell noCPT: 10µM*; HT1080-NT tox: inconclusive

How did CNC(=O)c1c(NC(=O)c2cc(=O)c3cc(C)c(C)cc3o2)sc2c1CCCC2 do in these assays?
TDP1 cell CPT: -4%; TDP1 cell noCPT: -5%

Results for c1ccc2c(c1)nc(Nc1ccc3c(c1)OCO3)c1nnnn12 ?
TDP1 cell CPT: inconclusive; HT1080 IDH1KD tx: inconclusive; IL1B secr inh: -12; TDP1 cell noCPT: 16µM*; HT1080-NT tox: -30%

How did Clc1ccc2c(N/N=C/c3ccccc3Br)ccnc2c1 do in these assays?
TDP1 cell CPT: 7.3µM*; HT1080 IDH1KD tx: inconclusive; IL1B secr inh: -98*; TDP1 cell noCPT: 2.9µM*; HT1080-NT tox: inconclusive

Results for Cc1ccc(N2CC(C(=O)NCCC3=CCCCC3)CC2=O)cc1 (configuration not stated) ?
TDP1 cell CPT: 9%; HT1080 IDH1KD tx: 0%; IL1B secr inh: 10; TDP1 cell noCPT: 3%; HT1080-NT tox: 2%

Results for O=C(c1ccc(S(=O)(=O)NCC2CCCO2)cc1)N1CCN(c2cccc(Cl)c2)CC1 (configuration not stated) ?
TDP1 cell CPT: 15µM*; HT1080 IDH1KD tx: 0%; IL1B secr inh: 34; TDP1 cell noCPT: 15µM*; HT1080-NT tox: 0%

What do the screens show for `COc1cccc(C(=O)Oc2c(CN3CCOCC3)cc(Cl)c3cccnc23)c1`?
TDP1 cell CPT: 0.73µM*; HT1080 IDH1KD tx: 12µM*; IL1B secr inh: 102; TDP1 cell noCPT: 0.82µM*; HT1080-NT tox: inconclusive

Results for Cc1ccc(CN2CCSc3ccc(C(=O)NCC4CCCO4)cc32)cc1 (configuration not stated) ?
TDP1 cell CPT: inconclusive; HT1080 IDH1KD tx: -9%; IL1B secr inh: -14; TDP1 cell noCPT: inconclusive; HT1080-NT tox: 3%

Results for CCC(c1nnnn1-c1c(C)cccc1C)N1CCCN(Cc2ccc(F)cc2)CC1 (configuration not stated) ?
TDP1 cell CPT: inconclusive; HT1080 IDH1KD tx: inconclusive; IL1B secr inh: -1; TDP1 cell noCPT: 16µM*; HT1080-NT tox: inconclusive
